PubChem BioAssay (NCATS)
“And” between values parts separate entries of the source, which are not always exact repeats. Equal values may be shown once. Results filed as inconclusive are left out. Entries that show only a call come without a potency. The source made the active and inactive calls. Unless noted, calls come from the whole dose curve; as a rule, active = well fitted curve in the direction sought with a large enough effect; inconclusive = small, poorly fitted or top-dose-only effect, or another doubt; inactive = no such curve, though single readings can be large; an effect the other way counts as inactive or inconclusive.

Tests used:
[1] = Cell Viability - SH-SY5Y (AID 544); conditions: SH-SY5Y neuroblastoma cell viability; viability change, negative = cytotoxic: at 92.2 µM (top of the series);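 note: cells exposed to compound for 40 hours; nearly all actives have a fitted effect of over 55% in size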
Method in brief: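 Quantitative HTS in SH-SY5Y neuroblastoma cells, 40 hr treatment at 37 °C, ATP content by luciferase luminescence; AC50 from Hill fits.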

[2] = Cellular Toxicity (caspase-3) Hek293 (AID 664);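 note: cells exposed to compound for 16 h at 37 °C before readout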
Method in brief: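 Apoptosis readout: Caspase-Glo 3/7 signal in human HEK293 cells following 16-hour compound incubation. Responses scaled between DMSO baseline and 100 uM tamoxifen.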

[3] = MultiTox-Fluor Cytotoxicity Assay - LYMP1-001 - Dead Cells (AID 946); note: potency is the fitted concentration of half-maximal effect
Method in brief: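 AC50 from Hill fit of concentration-response; data normalized to DMSO (basal) and 15 uM tetraoctylammonium bromide (100%). LYMP1-001 lymphoblastoid cells, 2500/well, 16 hr compound at 37 C; dead-cell protease fluorescence, Ex/Em 485/520.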

[4] = MultiTox-Fluor Cytotoxicity Assay - LYMP1-001 - Live Cells (AID 947); note: potency is the fitted concentration of half-maximal effect
[5] = Cell Viability - LYMP1-003 - Assay at 40 hr (AID 964); note: nearly all actives have a fitted effect of over 60% in size; note: potency is the fitted concentration of half-maximal effect
Method in brief: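 Acute toxicity is scored as a concentration-dependent loss of intracellular ATP in LYMP1-003 cells (2500/well, complete medium) after 40 hr at 37 C, measured by CellTiter-Glo luminescence; AC50 values derive from standard Hill modelling.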

[6] = Cell Viability - LYMP2-011 (AID 969); note: nearly all actives have a fitted effect of over 60% in size; note: potency is the fitted concentration of half-maximal effect
Method in brief: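 Cells seeded at 2500 per well rest 5 hr before compound addition, then incubate 24 hr at 37 C. CellTiter-Glo reagent is added for 30 min at room temperature before luminescence detection.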

[7] = Cell Viability - LYMP2-015 (AID 971);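 note: cells exposed to compound for 24 h; nearly all actives have a fitted effect of over 55% in size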; note: potency is the fitted concentration of half-maximal effect
Method in brief: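 AC50 values reflect Hill-model fits of ATP-based luminescence (CellTiter-Glo) from a human lymphoblastoid line, 2500 cells/well, treated 24 hr at 37 C.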

[8] = Cell Viability - LYMP2-019 (AID 973);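 note: cells exposed to compound for 24 h at 37 °C; nearly all actives have a fitted effect of over 55% in size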; note: potency is the fitted concentration of half-maximal effect
Method in brief: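 AC50 values come from Hill-equation modelling of qHTS concentration-response curves, where viability is measured as luciferase-based ATP luminescence in the lymphoblastoid line after 24 hr compound exposure in complete culture medium.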

[9] = Cell Viability - LYMP2-014 (AID 983);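 note: cells exposed to compound for 24 h at 37 °C; nearly all actives have a fitted effect of over 50% in size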
Method in brief: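 Quantitative HTS in lymphoblastoid cells: 24 hr compound exposure, then CellTiter-Glo ATP luminescence. Positive control was tetraoctylammonium bromide, 6.4pM to 92 uM.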

[10] = Cell Viability - LYMP2-016 (AID 984); note: nearly all actives have a fitted effect of over 55% in size; note: potency is the fitted concentration of half-maximal effect
Method in brief: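 Human lymphoblastoid cells (LYMP2-016), 2500/well in complete medium, preincubated 5 hr at 37 C, then compound-treated 24 hr at 37 C. Intracellular ATP read by CellTiter-Glo luminescence after 30 min at room temperature; AC50 from Hill-equation concentration-response fits.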

[11] = Cell Viability - LYMP1-002 - Assay at 24 hr (AID 993); note: potency is the fitted concentration of half-maximal effect
Method in brief: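 Viability was judged from intracellular ATP using a luciferase read-out, following a 24-hour compound incubation at 37 C of lymphoblastoid cells seeded at 2500 per well. Concentration-response data were fitted to the Hill equation for AC50.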

[12] = target: Vitamin D3 receptor (Homo sapiens) (UniProt P11473); assay: qHTS assay for small molecule agonists of vitamin D receptor signaling (AID 588543; calls by dose curve)
Chain of Vitamin D3 receptor (Homo sapiens) (P11473 whole entry, looked up): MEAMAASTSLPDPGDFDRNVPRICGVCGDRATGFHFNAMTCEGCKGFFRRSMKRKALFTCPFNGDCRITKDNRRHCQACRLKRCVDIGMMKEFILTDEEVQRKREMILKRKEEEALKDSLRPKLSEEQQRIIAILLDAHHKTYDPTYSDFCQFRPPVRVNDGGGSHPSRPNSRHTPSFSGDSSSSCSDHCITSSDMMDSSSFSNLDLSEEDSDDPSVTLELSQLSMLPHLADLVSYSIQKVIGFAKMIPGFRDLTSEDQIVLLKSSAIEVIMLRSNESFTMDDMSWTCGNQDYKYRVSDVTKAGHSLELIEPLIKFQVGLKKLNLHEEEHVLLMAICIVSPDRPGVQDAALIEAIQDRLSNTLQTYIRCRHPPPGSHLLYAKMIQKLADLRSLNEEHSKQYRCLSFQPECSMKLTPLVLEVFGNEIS
Method in brief: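 GeneBLAzer VDR-UAS-bla HEK293T cells in 2% charcoal-stripped FBS medium were dosed with compound titrations for 16 h at 37 °C; CCF4 β-lactamase readout (405 nm ex, 460/530 nm em). EC50 and efficacy from Hill fits, normalized to 50 nM calcitriol (100%) and DMSO (0%).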

[13] = qHTS assay for small molecule agonists of retinoid X receptor alpha signaling (AID 588544); conditions: HEK293T RXRa-UAS-bla, beta-lactamase reporter, 18 h; 530 nm emission
[14] = qHTS assay for small molecule agonists of the antioxidant response element (ARE) signaling pathway (AID 651741; active = well fitted activation curve with a large enough effect in the signal ratio; the % refers to the signal ratio; note: potency is the fitted concentration of half-maximal effect)
Method in brief: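 HepG2 ARE-bla reporter cells, 2,000/well; 5 h settle at 37 C/5% CO2; compound pin transfer (23 nL, DMSO); 16 h at 37 C; LiveBLAzer B/G FRET substrate, 2 h RT; fluorescence intensity read.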

[15] = target: Nuclear receptor subfamily 1 group I member 2 (Rattus norvegicus) (UniProt Q9R1A7); assay: qHTS assay for small molecule activators of the rat pregnane X receptor (rPXR) signaling pathway (AID 651751; call rule not given here); conditions: rPXR reporter cells, luciferase (One-Glo), 24 h
Chain of Nuclear receptor subfamily 1 group I member 2 (Rattus norvegicus) (Q9R1A7 whole entry, looked up): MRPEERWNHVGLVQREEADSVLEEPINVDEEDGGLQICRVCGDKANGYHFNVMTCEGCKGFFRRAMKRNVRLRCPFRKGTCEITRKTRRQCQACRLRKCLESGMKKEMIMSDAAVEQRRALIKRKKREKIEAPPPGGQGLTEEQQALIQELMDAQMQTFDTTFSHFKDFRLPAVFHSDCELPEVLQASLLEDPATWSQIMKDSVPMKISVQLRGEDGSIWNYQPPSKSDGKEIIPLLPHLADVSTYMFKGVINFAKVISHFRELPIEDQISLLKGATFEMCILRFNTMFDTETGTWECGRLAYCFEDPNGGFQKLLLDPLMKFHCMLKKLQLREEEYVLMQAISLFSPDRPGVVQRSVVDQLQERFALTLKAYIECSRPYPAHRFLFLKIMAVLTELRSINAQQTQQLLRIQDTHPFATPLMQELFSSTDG

[16] = tested on: AS120; assay: qHTS profiling for inhibitors of Plasmodium falciparum proliferation (AID 504749); note: nearly all actives have a fitted effect of over 60% in size; conditions: P. falciparum in erythrocytes, SYBR Green DNA, 72 h; series mostly up to 28.7 µM
Method in brief: (§1)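 SYBR Green fluorescence (ex 485 nm, em 535 nm) reports parasite DNA after 72 h compound exposure of infected red cells at 0.3% parasitemia, 2.5% hematocrit; signal normalized to 0.29 uM artemisinin and vehicle wells.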

[17] = tested on: ATS189; assay: as above; conditions: P. falciparum in erythrocytes, SYBR Green DNA, 72 h; series mostly up to 28.7 µM
Method in brief: as §1

[18] = tested on: DFO2036; assay: as above; conditions: P. falciparum in erythrocytes, SYBR Green DNA, 72 h; series mostly up to 28.7 µM
Method in brief: as §1

[19] = tested on: TAB109; assay: as above; conditions: P. falciparum in erythrocytes, SYBR Green DNA, 72 h; series mostly up to 12.8 µM
Method in brief: as §1

| Structure (SMILES) | Potency [1] | outcome [2] | Potency [3] | Potency [4] | Potency [5] | Potency [6] | Potency [7] | Potency [8] | Potency [9] | Potency [10] | Potency [11] | outcome [12] | max response [13] | Potency [14] | max response [15] | Potency [16] | Potency [17] | Potency [18] | Potency [19] |
| --- | --- | --- | --- | --- | --- | --- | --- | --- | --- | --- | --- | --- | --- | --- | --- | --- | --- | --- | --- |
| ClC(Cl)=C(c1ccc(Cl)cc1)c1ccc(Cl)cc1 | inactive | inactive | inactive | inactive | inactive | inactive | inactive | inactive | inactive | inactive | inactive | inactive | 8.46% | 66.8 µM (active) | 1.57% (inactive) and 5.61% (inactive) and 0.401% (inactive) |  |  |  |  |
| COP(=S)(OC)Oc1ccc([N+](=O)[O-])cc1 | inactive | inactive | inactive | inactive | inactive | inactive | inactive | inactive | inactive | inactive | inactive | inactive | -22.5% and 4.79% | inactive | 8.93% (inactive) and 0.334% (inactive) |  |  |  |  |
| ClC1=C(Cl)C2(Cl)C3C(Cl)C=CC3C1(Cl)C2(Cl)Cl (stereo not given) | inactive |  | 50.1 µM (active) |  |  |  |  | inactive | inactive | inactive |  |  |  |  | -2.14% (inactive) |  |  |  |  |
| CCc1cccc(CC)c1N(COC)C(=O)CCl |  | inactive |  | inactive |  |  | 50.1 µM (active) | 50.1 µM (active) |  |  | inactive | inactive | 19.2% | 13.3 µM (active) and 24.3 µM (active) | -3.94% (inactive) and -1.3% (inactive) |  |  |  |  |
| ClC1=C(Cl)C2(Cl)C3C4CC(C5OC45)C3C1(Cl)C2(Cl)Cl (stereo not given) | inactive | inactive | 31.6 µM (active) | 15.8 µM (active) | 10 µM (active) | 39.8 µM (active) | 39.8 µM (active) |  |  | 50.1 µM (active) | 12.6 µM (active) | inactive |  | 42.2 µM (active) |  | inactive | inactive | inactive | inactive |
